Experimental data published in PubChem BioAssay (EPA / NIEHS).
Where a structure was tested more than once in an assay, its records may differ in their call. Active and inactive are the calls of the source. The calls were made as follows: active = hit-call score of the fitted dose curve at least 0.9, where 1 is the maximum; inactive = score below 0.9.

Read-out: Monokine induced gamma interferon (MIG), CXCL9 (gene 4283)
Test: BSK_SAg_MIG: BioMAP Diversity Plus: SAg Assay for Monokine induced gamma interferon (MIG) Biomarker Activity (AID 2283092)
Settings: primary human HUVEC with PBMC; actives raise or lower the signal
Summary of the method: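 Values reflect bidirectional fitting of ELISA-measured MIG against DMSO vehicle, taken 24 h after dosing of a co-culture of human umbilical vein endothelial cells and peripheral blood mononuclear cells.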

SMILES | AC50 | outcome
ClC1=C(Cl)[C@]2(Cl)[C@H]3[C@H]([C@@H]4C=C[C@H]3C4)[C@@]1(Cl)C2(Cl)Cl | 35 µM (active) | –
CCCCCCCCCCCCCN1CC(C)OC(C)C1 (configuration not stated) | – | inactive
CN(C)c1ccc(C(=O)c2ccc(N(C)C)cc2)cc1 | – | inactive
Cc1ccc([N+](=O)[O-])cc1 | – | inactive
CN(C)[C@@H]1C(=O)C(C(N)=O)=C(O)[C@@]2(O)C(=O)C3=C(O)c4c(O)cccc4[C@@](C)(O)[C@H]3C[C@@H]12 | – | inactive
C[C@]12C=CC3=C4CCC(=O)C=C4CC[C@H]3[C@@H]1CC[C@@H]2O | – | inactive
O=[N+]([O-])C(Br)(CO)CO | 39.1 µM (active) | –
O=Cc1ccco1 | – | inactive
c1ccc(N=Nc2ccccc2)cc1 | – | inactive
CCOc1cccc(C2(N3CCN(c4ccccc4)CC3)CCC(C)CC2)c1 (configuration not stated) | – | inactive
[O-][Cl+]O | – | inactive
CCCSC(=O)N(CCC)CCC | – | inactive
CC(C)(O)c1cnn2c(-c3ccc(F)c(-c4c(F)cccc4C#N)c3)cnc2n1 | – | inactive
Clc1ccc(Cl)c(Cl)c1 | – | inactive
CN(C)C(=O)Nc1ccc(Cl)cc1 | – | inactive
COP(=S)(OC)SCN1C(=O)c2ccccc2C1=O | – | inactive
N#CC(Br)(Br)C(N)=O | – | inactive
C=CCc1ccc2c(c1)OCO2 | – | inactive
COC(=O)c1ccccc1N | – | inactive
CCNS(=O)(=O)C(F)(F)C(F)(F)C(F)(F)C(F)(F)C(F)(F)C(F)(F)C(F)(F)C(F)(F)F | 49.1 µM (active) | inactive

Read-out: not listed separately
Test: BSK_SAg_PBMCCytotoxicity: PBMC Cytotoxicity Assessment in the BioMAP Diversity Plus: SAg Assay (AID 2283093);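 also: fitted both ways against DMSO so a hit may be loss or gain of signal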;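 as to AC50: PBMC superantigen activated with SEB plus TSST-1 one hour after compound addition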
Settings: primary human HUVEC with PBMC
Summary of the method: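 PBMC viability by Alamar Blue reduction, fluorescence read at 546/580 nm after 6 h dye exposure. Cells were dosed 1 h before SEB plus TSST-1 activation (20 ng/mL final each), then held 90 h; endothelial/PBMC human co-culture.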

SMILES | outcome | AC50
O=C(Oc1ccc(Br)cc1)N1CCN2CCC1CC2 | inactive | –
ClC1=C(Cl)[C@]2(Cl)[C@H]3[C@H]([C@@H]4C=C[C@H]3C4)[C@@]1(Cl)C2(Cl)Cl | – | 15.4 µM (active)
CCCCCCCCCCCCCN1CC(C)OC(C)C1 (configuration not stated) | inactive | –
CN(C)c1ccc(C(=O)c2ccc(N(C)C)cc2)cc1 | inactive | –
Cc1ccc([N+](=O)[O-])cc1 | inactive | –
CN(C)[C@@H]1C(=O)C(C(N)=O)=C(O)[C@@]2(O)C(=O)C3=C(O)c4c(O)cccc4[C@@](C)(O)[C@H]3C[C@@H]12 | inactive | –
C[C@]12C=CC3=C4CCC(=O)C=C4CC[C@H]3[C@@H]1CC[C@@H]2O | inactive | –
O=[N+]([O-])C(Br)(CO)CO | – | 22.5 µM (active)
O=Cc1ccco1 | inactive | –
c1ccc(N=Nc2ccccc2)cc1 | inactive | –
Cn1cc(-c2ccccc2)c(=O)c(-c2cccc(C(F)(F)F)c2)c1 | inactive | –
CCOc1cccc(C2(N3CCN(c4ccccc4)CC3)CCC(C)CC2)c1 (configuration not stated) | inactive | –
[O-][Cl+]O | inactive | –
CCN(CC)N=O | inactive | –
CCCSC(=O)N(CCC)CCC | inactive | –
CC(C)(O)c1cnn2c(-c3ccc(F)c(-c4c(F)cccc4C#N)c3)cnc2n1 | – | 7.8 µM (active)
c1ccc(NNc2ccccc2)cc1 | inactive | –
Clc1ccc(Cl)c(Cl)c1 | inactive | –
CC(C)COC(=O)c1ccccc1C(=O)OCC(C)C | – | 37 µM (active)
CN(C)C(=O)Nc1ccc(Cl)cc1 | inactive | –
[As]#[In] | inactive | –
COP(=S)(OC)SCN1C(=O)c2ccccc2C1=O | inactive | –
N#CC(Br)(Br)C(N)=O | inactive | –
C=CCc1ccc2c(c1)OCO2 | inactive | –
COC(=O)c1ccccc1N | inactive | –
CCNS(=O)(=O)C(F)(F)C(F)(F)C(F)(F)C(F)(F)C(F)(F)C(F)(F)C(F)(F)C(F)(F)F | inactive | 48 µM (active)
CCC12COCN1COC2 | inactive | –

Read-out: Interleukin-8 (IL8), CXCL8 (gene 3576)
Test: BSK_SAg_IL8: BioMAP Diversity Plus: SAg Assay for Interleukin-8 (IL8) Biomarker Activity (AID 2283094)
Settings: primary human HUVEC with PBMC; actives raise or lower the signal
Summary of the method: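 HUVEC/PBMC co-culture, 24 h post-dose; IL-8 by ELISA. Gain or loss of signal fitted bidirectionally vs DMSO baseline.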

SMILES | outcome | AC50
O=C(Oc1ccc(Br)cc1)N1CCN2CCC1CC2 | inactive | –
ClC1=C(Cl)[C@]2(Cl)[C@H]3[C@H]([C@@H]4C=C[C@H]3C4)[C@@]1(Cl)C2(Cl)Cl | – | 30.9 µM (active)
CCCCCCCCCCCCCN1CC(C)OC(C)C1 (configuration not stated) | inactive | –
CN(C)c1ccc(C(=O)c2ccc(N(C)C)cc2)cc1 | inactive | –
Cc1ccc([N+](=O)[O-])cc1 | inactive | –
CN(C)[C@@H]1C(=O)C(C(N)=O)=C(O)[C@@]2(O)C(=O)C3=C(O)c4c(O)cccc4[C@@](C)(O)[C@H]3C[C@@H]12 | inactive | –
C[C@]12C=CC3=C4CCC(=O)C=C4CC[C@H]3[C@@H]1CC[C@@H]2O | inactive | –
O=[N+]([O-])C(Br)(CO)CO | – | 27.6 µM (active)
O=Cc1ccco1 | inactive | –
c1ccc(N=Nc2ccccc2)cc1 | inactive | –
Cn1cc(-c2ccccc2)c(=O)c(-c2cccc(C(F)(F)F)c2)c1 | inactive | –
CCOc1cccc(C2(N3CCN(c4ccccc4)CC3)CCC(C)CC2)c1 (configuration not stated) | inactive | –
[O-][Cl+]O | inactive | –
CCN(CC)N=O | inactive | –
CCCSC(=O)N(CCC)CCC | inactive | –
CC(C)(O)c1cnn2c(-c3ccc(F)c(-c4c(F)cccc4C#N)c3)cnc2n1 | – | 4.31 µM (active)
c1ccc(NNc2ccccc2)cc1 | inactive | –
Clc1ccc(Cl)c(Cl)c1 | inactive | –
CC(C)COC(=O)c1ccccc1C(=O)OCC(C)C | inactive | –
CN(C)C(=O)Nc1ccc(Cl)cc1 | inactive | –
[As]#[In] | inactive | –
COP(=S)(OC)SCN1C(=O)c2ccccc2C1=O | inactive | –
N#CC(Br)(Br)C(N)=O | inactive | –
C=CCc1ccc2c(c1)OCO2 | inactive | –
COC(=O)c1ccccc1N | inactive | –
CCNS(=O)(=O)C(F)(F)C(F)(F)C(F)(F)C(F)(F)C(F)(F)C(F)(F)C(F)(F)C(F)(F)F | inactive | 30 µM (active)
CCC12COCN1COC2 | inactive | –
